Most compounds without a hit are left out; they make up all but 4.8% or so of the library.
DAX1 inh-1 = DAX1 (NR0B1) inhibitors, primary screen, cell-based, HEK293, Gal4-DAX1, luciferase luminescence | Nuclear receptor subfamily 0 group B member 1 (Homo sapiens), P51843 | HEK293 Gal4-DAX1 luciferase reporter | inhibition, % at 6.75 µM | 340,000 compounds, 0.99% hits;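 active = inhibition above the mean over all tested compounds plus 3 SD, cut at about 4.2% in these data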;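 also: 0% = DAX1-transfected cells with DMSO and 100% = empty-vector control cells with DMSO; inhibition shows as a rise in luminescence from relieved DAX1 repression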
Target sequence (P51843 207-470 limits assumed): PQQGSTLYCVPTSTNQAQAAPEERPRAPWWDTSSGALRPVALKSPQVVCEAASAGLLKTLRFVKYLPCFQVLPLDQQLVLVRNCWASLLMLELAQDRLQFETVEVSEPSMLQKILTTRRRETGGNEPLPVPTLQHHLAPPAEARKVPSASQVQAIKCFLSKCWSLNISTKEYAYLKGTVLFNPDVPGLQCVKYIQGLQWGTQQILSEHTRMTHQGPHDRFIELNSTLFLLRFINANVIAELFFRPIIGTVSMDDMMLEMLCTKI
hgDAF12 agonist = H. glycines DAF-12 receptor agonists, primary screen, cell-based, luminescence, HEK293, GAL4 fusion, UAS-luciferase; 370,000 compounds, 1.8% hits; HEK293 GAL4-hgDAF12 UAS-luciferase reporter, agonist luminescence; normalized to butyrate control; Nuclear hormone receptor DAF-12 (Heterodera glycines), GAL4 fusion; activation, % at 6.8 µM;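 active = activation above a cutoff set at the mean of all screened compounds plus 3 SD, cut at about 10% in these data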;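 also: 0% = DMSO wells and 100% = sodium butyrate wells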
ssDAF-12 act = S. stercoralis DAF-12 nuclear receptor activators, primary screen, cell-based, luminescence, HEK293, GRIP1 co-expression, lit1-tk-luc; activation, % at 6.8 µM; HEK293 ssDAF-12/GRIP1 lit1-tk-luc reporter; % of 3 µM dafachronic acid response; 370,000 compounds, 1% hits; AID 652126, 2013;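 active = activation above the mean over all tested compounds plus 3 SD, cut at about 0.9% in these data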;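 also: 0% = DMSO-only wells and 100% = 3 µM delta7-dafachronic acid wells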
hcDAF12 agonist = H. contortus DAF-12 nuclear receptor activators, primary screen, cell-based, luminescence, HEK293, lit1-tk-luc reporter. HEK293 hcDAF-12 lit1-tk-luc reporter; 0% DMSO, 100% Δ7-dafachronic acid. activation, % at 6.8 µM. 370,000 compounds, 1.4% hits. AID 652067, 2013;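 active = activation above the mean of all tested compounds plus 3 SD, cut at about 5.5% in these data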;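 also: 100% = response to 3 µM Δ7-dafachronic acid high control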
SMARCA2 act = SMARCA2 (BRM) function activators, primary screen, cell-based, luminescence, high throughput; MG213 cells, MMTV-luciferase reporter, dexamethasone, overnight; activation, % at 9.1 µM; 370,000 compounds, 1% hits; AID 652017, 2013; in the data active = activation above about 7.8%;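 also: 0% = vehicle wells and 100% = reference activator wells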
DAX1 inh-2 = DAX1 (NR0B1) inhibitors on StAR promoter, primary screen, cell-based, luminescence, SF-1 (NR5A1), full-length DAX-1; HEK293T StAR-luciferase reporter, SF-1/DAX-1 repression relief; inhibition, % at 6.8 µM; 370,000 compounds, 1.1% hits; AID 652010, 2013;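 active = inhibition above the mean over all tested compounds plus 3 SD, cut at about 3.6% in these data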;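 also: 0% = DAX-1 cells with DMSO and 100% = cells lacking DAX-1 with DMSO; higher inhibition means more luminescence from relief of DAX-1 repression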
SMARCA2 conf = SMARCA2 (BRM) function activators, confirmation, cell-based, luminescence, triplicate; shares compounds with SMARCA2 act; MG213 cells, MMTV-luciferase with dexamethasone, overnight; MG213 cells expressing E1A, Rb sequestered; DMSO wells 0%, reference activator 100%; activation, % at 9.1 µM; 3,500 compounds, 30% hits; AID 652260, 2013;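 active = activation above its plate's cutoff, the mean activation of tested wells plus 3 SD, cut at about 7.9% in these data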
VP16 Luc act = GAL4-VP16 luciferase reporter activation, counter-screen for SMARCA2 (BRM) activator project, cell-based, pG5luc, luminescence, high throughput | HEK293 GAL4-VP16 pG5luc reporter; scaled: DMSO wells 0%, SAHA wells 100% | shares compounds with SMARCA2 act | activation, % at 9.1 µM | 3,500 compounds, 41% hits | AID 686939, 2013;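 active = activation above the solvent-only control well mean plus 3 SD, averaged across control plates, cut at about 5.2% in these data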
The depositor's hits bear a star; . = no result shown.

SMILES	DAX1 inh-1	hgDAF12 agonist	ssDAF-12 act	hcDAF12 agonist	SMARCA2 act	DAX1 inh-2	SMARCA2 conf	VP16 Luc act
CN(CCC#N)C(=O)COC(=O)c1ccccc1C(=O)c1ccc(Cl)c([N+](=O)[O-])c1	-1	2	0	0	9.5*	0	-10	3
COc1cc(/C=N/n2cnnc2)ccc1OCc1ccccc1	2	2	-1	0	8.1*	0	5	0
Cn1c(CSCc2ccccc2)nnc1SCC(=O)Nc1nccs1	-1	-3	-1	-1	-2	-1	.	.
C=CCN1C(=O)[C@@H](CC(=O)NCCCN2CCCC2=O)[C@]2(C(=O)OC)CCCCC=C12	.	0	-1	-1	8.7*	0	-1	-2
COc1ccc(S(=O)(=O)Nc2ccccc2)cc1	1	1	-1	0	0	0	.	.
CSc1nc(C)cc(SCC(=O)Nc2ccc(Cl)cc2Cl)n1	-1	-3	-1	-3	8.0*	-1	0	0
COc1cc(/C=N/NC(=O)c2nc(C)cc(C)n2)ccc1O	2	7	-1	1	8.9*	1	2	0
COc1cccc(CNC(C)(C)CO)c1OCc1ccc(Cl)cc1	-1	-2	-1	-1	-4	0	.	.
CC(=O)Nc1cc(C(=O)OCC(=O)c2ccccc2)ccc1C	0	12*	0	7.0*	8.3*	4	6	10*
Cc1ccc(NC(=O)c2ccc(OC(=O)C(C)Oc3ccc(Cl)cc3C)cc2)cc1 (stereo unspecified)	0	5	-1	3	11*	1	8.0*	1
Brc1ccc(Cn2c(-c3cncs3)nc3ccccc32)cc1	0	2	-1	1	8.8*	-1	7	2
COc1cc(C(C(=O)NC2CCCC2)N(Cc2ccco2)C(=O)c2snc(C(N)=O)c2N)cc(OC)c1OC (stereo unspecified)	0	5	-1	-3	-1	0	.	.
CCn1c([N+](=O)[O-])nc2c1c(=O)[nH]c(=O)n2C	-1	3	-1	0	19*	0	56*	2
CC(=O)CC1OC(=O)C(Br)=C1NCc1ccccc1 (stereo unspecified)	-1	1	-1	0	13*	0	-4	3
CCN1CCN(c2ccc(S(=O)(=O)N3CCCCC3)cc2NC(=O)/C=C/c2ccc([N+](=O)[O-])cc2)CC1	0	-2	0	0	15*	-4	23*	0
CC(=O)c1sc2nc(C)cc(C)c2c1N	2	2	-2	-2	-1	-1	.	.
CC(C)=CC(=O)Nc1nnc(C)s1	0	2	-1	0	1	0	.	.
Cc1cccc(C(=O)N[C@H](C(=O)Nc2ncc(C)s2)C(C)C)c1	2	9	-1	1	27*	1	26*	0
O=C(N/N=C/c1ccccc1O)c1cccc(C(F)(F)F)c1	-2	-7	-2	-3	-3	-3	.	.
COc1ccc(-c2cc3c(c4c2ccn4C)C2CCC3O2)cn1 (stereo unspecified)	.	0	-2	-2	2	-1	.	.
Cc1ccc2cc(NC(=O)c3ccccc3)ccc2n1	2	10	0	5	9.2*	4	7	13*
NC(=O)c1ccc(N=Cc2ccc([N+](=O)[O-])s2)cc1	1	-1	-1	-2	8.9*	0	-13	5
COc1cccc2cc(-c3nc(-c4cccs4)cs3)c(=O)oc12	1	9	0	4	8.6*	3	4	11*
CN(C)C1=NCCN1CCCC1CCCC1	2	0	-1	-1	0	0	.	.
O=C(O)/C=C/c1ccc(O)cc1	0	-2	-1	0	1	1	.	.
SMILES	DAX1 inh-1	hgDAF12 agonist	ssDAF-12 act	hcDAF12 agonist	SMARCA2 act	DAX1 inh-2	SMARCA2 conf	VP16 Luc act
O=[N+]([O-])c1ccc(OS(=O)(=O)Cc2ccccc2)cc1	1	-5	-2	-2	1	0	.	.
CCNC(=O)OC[C@H]1O[C@H](C#Cc2ccc(C(C)(C)C)cc2)C=C[C@H]1O	.	-2	-1	-2	-1	0	.	.
C=CCn1c(SCC(=O)NCCCC)nc2scc(-c3ccco3)c2c1=O	0	-2	-1	-1	-4	-1	.	.
Cn1nc2c3ccccc3n(Cc3ccccc3)c2nc1=S	2	4	-2	1	9.1*	0	10*	4
Cc1cccc(C(=O)NNC(=O)c2ccc(O)cc2)c1	2	0	-2	-3	-1	0	.	.
Cn1cccc1C(=O)OCc1cc(-c2ccco2)on1	3	10	0	2	8.4*	4.3*	4	5.4*
O=C(NCC(c1ccco1)N1CCCCC1)c1cccs1 (stereo unspecified)	0	0	-1	3	-6	1	.	.
O=C(COC(=O)C1=Cc2ccccc2OC1)NCc1ccccc1	-1	2	-1	-1	1	0	.	.
O=C(Nc1nnc(C(F)(F)F)s1)c1cccnc1	1	6	0	5.6*	9.0*	2	3	9.3*
COC(=O)/C=C1\OCc2cc(C)ccc21	.	7	0	0	13*	1	7	3
O=C(Nc1ccccc1F)C1(c2ccccc2)CC1(Cl)Cl (stereo unspecified)	1	2	-1	-2	9.9*	0	0	1

Screening results deposited in PubChem by The Scripps Research Institute Molecular Screening Center.
